According to PubChem BioAssay (NCI):
About 79,000 compounds went through this panel and 15% of them were active in at least one assay; those are over-represented in the sample as a whole. Rule as the data show it: active = growth inhibition above about 70%; inactive = the rest.

Key:
[1] = NCI Yeast Anticancer Drug Screen. Data for the rad50 strain (AID 155);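 also: 0% = growth of vehicle-only cultures of the same strain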; conditions: S. cerevisiae rad50 strain growth inhibition; at 50.0 µM; stronger effect = higher value
Method in brief: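 A DNA repair-deficient yeast mutant serves as the test organism; compound-induced growth inhibition is calculated against vehicle-treated cells.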

[2] = NCI Yeast Anticancer Drug Screen. Data for the mec2-1 strain (AID 157); conditions: S. cerevisiae mec2-1 strain, at 50.0 µM, stronger effect = higher value
Method in brief: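 Readout is yeast growth inhibition, normalised to vehicle-treated controls, in the mec2-1 strain exposed to compound.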

[3] = NCI Yeast Anticancer Drug Screen. Data for the sgs1 mgt1 strain (AID 161);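 also: 0% = growth of cultures given vehicle only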; conditions: S. cerevisiae sgs1 mgt1 strain, at 50.0 µM, stronger effect = higher value
Method in brief: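 Percent growth inhibition was derived by comparing compound-exposed mutant yeast with vehicle-exposed cultures. The strain carries alterations in DNA damage repair.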

[4] = NCI Yeast Anticancer Drug Screen. Data for the cln2 rad14 strain (AID 165);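 also: 0% = growth equal to vehicle treated cultures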; conditions: S. cerevisiae cln2 rad14 strain, at 50.0 µM, stronger effect = higher value
Method in brief: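 Relative to vehicle controls, growth inhibition of compound-treated cln2 rad14 yeast was recorded.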

[5] = NCI Yeast Anticancer Drug Screen. Data for the bub3 strain (AID 167); conditions: S. cerevisiae bub3 mutant strain, at 50.0 µM, stronger effect = higher value
Method in brief: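 Inhibition values come from growth of compound-treated mutant yeast normalised to vehicle-treated controls.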

[6] = NCI Yeast Anticancer Drug Screen. Data for the mlh1 rad18 strain (AID 175); conditions: S. cerevisiae mlh1 rad18 strain growth inhibition; at 50.0 µM; stronger effect = higher value
Method in brief: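 Test agents were incubated with a yeast strain of defined genotype (DNA damage repair defect). Inhibition of growth was derived by comparison with vehicle-exposed cultures.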

Measured: growth inhibition

CCCCCCCCCCCCCCCCSc1ccc(S(=O)(=O)N(C)C)cc1N
inactive: [1] -16.3% | [2] -36.8% | [3] 3.15% | [4] 10% | [5] 0.75% | [6] 11.9%

COc1ccc2c(c1)C[N+](C)(C)[B-]O2
inactive: [1] -1.6% | [2] -1.55% | [3] 5.45% | [4] -8.65% | [5] 2.1% | [6] 6.75%

CN(C)c1ccccc1CC(=O)Nc1ccccc1
inactive: [1] -12.6% | [2] 4.45% | [3] -5.85% | [4] -21.8% | [5] 1.9% | [6] 3.1%

O=c1[nH]ncn2nc3ccccc3c12
inactive: [1] 3% | [2] 10.2% | [3] -2.5% | [4] -53.1% | [5] -1.3% | [6] 8.15%

COC(=O)C1CCC[P+]1(C)C (configuration not stated)
inactive: [1] 47.1% | [2] 41.7% | [3] 45.8% | [4] 13.8% | [5] 56.5% | [6] 38.5%

Oc1ccc(C2=NNC(c3ccc(O)cc3)=NN2)cc1
inactive: [1] 12.7% | [2] 11.9% | [3] 17% | [4] 21.1% | [5] 12.8% | [6] 10.1%

COc1cc(OC)cc(N(C)Cc2cnc3nc(N)nc(N)c3c2C)c1
inactive: [1] 0.75% | [2] 11.7% | [3] 15.6% | [4] 11.3% | [5] 12.3% | [6] -3.45%

CCCCCCCCCCC1OC(C)C(C)O1 (configuration not stated)
inactive: [1] 0.4% | [2] -13.1% | [3] -7.3% | [4] -25.1% | [5] -5.5% | [6] 13.2%

COP(=O)(OC)/C(=C\c1cn(C(c2ccccc2)(c2ccccc2)c2ccccc2)cn1)NC(C)=O
inactive: [1] -9.65% | [2] -32% | [3] -11.4% | [4] -22.1% | [5] -19.1% | [6] -10.2%

O=C(NCP(=O)(c1ccccc1)c1ccccc1)OCc1ccccc1
inactive: [1] -50.2% | [2] -3.7% | [3] -25.9% | [4] 10.4% | [5] -12.5% | [6] 6.6%

CN(C)CCNC(=O)C(C)(C)Oc1ccc(C(=O)c2ccc(Cl)cc2)cc1Cl
inactive: [1] -1.55% | [2] 6.1% | [3] -18.1% | [4] -21.6% | [5] -30.8% | [6] 40.2%

Cc1csnn1
inactive: [1] -12.7% | [2] -17.9% | [3] 8.5% | [4] -1.4% | [5] -1.6% | [6] -21.6%

Nc1ccc2c(c1)NCC2
inactive: [1] -27.6% | [2] -45.7% | [3] -17.1% | [4] 12.1% | [5] -14.9% | [6] -16.6%

c1ccc2c3c([nH]c2c1)C1(CCCCC1)c1c([nH]c2ccccc12)C31CCCCC1
inactive: [1] -19.6% | [2] 2.2% | [3] -8.9% | [4] 9.9% | [5] -20.4% | [6] -10.9%

O=C(O)/C=C\C(=O)Nc1ccccc1
inactive: [1] 10.2% | [2] 15.8% | [3] -16.1% | [4] -53.5% | [5] -3.25% | [6] 11.5%

CC(=O)OCC1OC(Sc2ccc([N+](=O)[O-])cc2)C(OC(C)=O)C(OC(C)=O)C1OC(C)=O (configuration not stated)
inactive: [1] 12.3% | [2] -11.8% | [3] -12.1% | [4] -1.35% | [5] -1.05% | [6] 17.9%

COc1ccc(-c2onc(-c3ccc([N+](=O)[O-])cc3)c2C2=NCCCN2)cc1
inactive: [1] 0.45% | [2] -6.65% | [3] -10.3% | [4] 12.7% | [5] -1.95% | [6] -20.3%

CCOC(=O)C1=C(C(=O)c2ccc(C)cc2)C(c2c(Cl)cccc2Cl)C(C(=O)c2ccc(C)cc2)=C(C(=O)OCC)N1
inactive: [1] 18.4% | [2] 21.1% | [3] 37.8% | [4] 44.5% | [5] 54.9% | [6] 38%

O=c1[nH]c2nc3ccccc3c(=O)n2/c1=C/c1ccc(O)cc1
inactive: [1] 9.6% | [2] 2.3% | [3] -12% | [4] 8.95% | [5] 7.3% | [6] -19.8%

Nc1ccc(C(=O)Nc2ccc(NC(=O)c3ccco3)c(O)c2)cc1
inactive: [1] 2.5% | [2] -11.3% | [3] 31.6% | [4] 13.4% | [5] 20.7% | [6] 10.1%

COc1ccc(S(=O)(=O)O)cc1NC(=O)CC(=O)c1cccc([N+](=O)[O-])c1
inactive: [1] -5.5% | [2] -18% | [3] 9.2% | [4] 9.05% | [5] -12% | [6] -15.9%

CC(=O)Nc1ccc(NC(=O)C2CC3C=CC2C3)cc1 (configuration not stated)
inactive: [1] 7.55% | [2] -11% | [3] -33% | [4] 3.1% | [5] -10.7% | [6] 23.2%

CCC1(C)NC(=O)OC1=O (configuration not stated)
inactive: [1] 2.25% | [2] -5.7% | [3] -27.6% | [4] 7.75% | [5] 20.5% | [6] 4.65%

CC(Cl)CN1c2ccccc2Sc2ccc(Cl)cc21 (configuration not stated)
inactive: [1] 33% | [2] -5.4% | [3] 2.35% | [4] 23% | [5] 5.35% | [6] 16.8%

C=CCc1cc(C)ccc1OC(=O)c1cc([N+](=O)[O-])cc([N+](=O)[O-])c1
inactive: [1] 2.85% | [2] -3.4% | [3] 4.55% | [4] -40% | [5] -6.6% | [6] 0.6%

Nc1ncnc2c1ncn2C1C=CC(COS(N)(=O)=O)C1 (configuration not stated)
inactive: [1] 13.2% | [2] 21.9% | [3] 0.7% | [4] 10.8% | [5] 13.9% | [6] 29.4%

CC(C)=CCC/C(C)=C/COC(=O)N(c1ccccc1)c1ccccc1
inactive: [1] 5.95% | [2] -0.1% | [3] 3.9% | [4] -47% | [5] 3.6% | [6] -1.15%

N#CN(Cc1ccccc1)Cc1ccccc1
inactive: [1] -1.25% | [2] 23.7% | [3] 7.75% | [4] 0.6% | [5] 10.7% | [6] 4%

C[N+]1(C(CO)Cc2c[nH]c3ccccc23)Cc2ccccc2C1 (configuration not stated)
inactive: [1] 10.6% | [2] 14.6% | [3] -19.1% | [4] -8.35% | [5] -65.5% | [6] -5.7%

OCC#C[C@@H]1CC[C@H]1C#CCO
inactive: [1] 7.3% | [2] -3.3% | [3] 6.3% | [4] 2.3% | [5] 2.6% | [6] -6%

CC12CCC(CC1)C(C)(C)N=C(N)S2
inactive: [1] -3.1% | [2] -10.8% | [3] -2.75% | [4] -18% | [5] -11.2% | [6] -20%

C=C1C(=O)O[C@@H]2C3=C(C)C(=O)C=C[C@]3(C)CC[C@@H]12
inactive: [1] 5.3% | [2] 9.05% | [3] 8.55% | [4] 0.8% | [5] 6.6% | [6] -14.3%

c1coc(C2SCSCS2)c1
inactive: [1] 0.35% | [2] 5.8% | [3] -6.7% | [4] -13.5% | [5] -8.2% | [6] -4.2%

COC1/C=C/OC2(C)Oc3c(C)c(O)c4c(O)c(c(/C=N/N(C)c5ccc([N+](=O)[O-])cc5[N+](=O)[O-])c(O)c4c3C2=O)NC(=O)C(C)=C/C=C/C(C)C(O)C(C)C(O)C(C)C(OC(C)=O)C1C (configuration not stated)
inactive: [1] 10.2% | [2] 55.6% | [3] 31.5% | [4] 63.6% | [5] 40.3% | [6] 56%

COC1CC(OC2CCC3(C)C(=CCC4C3C(OC(C)=O)C(OC(=O)CC(C)C)C3(C)C(C(C)=O)CCC43O)C2)OC(C)C1OC1CC(OC)C(OC2CC(OC)C(OC3OC(C)C(O)C(OC)C3O)C(C)O2)C(C)O1 (configuration not stated)
inactive: [1] 31.3% | [2] 6.55% | [3] 21.4% | [4] 16.9% | [5] -1.9% | [6] -83.5%

CCN(CC)Cc1cc(Nc2ccnc3ccc4nn(C)nc4c23)ccc1O
inactive: [1] -16.4% | [2] -19.4% | [3] -28.1% | [4] 4.45% | [5] 6.65% | [6] -1.75%

Cc1ccsc1C(=O)c1ccccc1[N+](=O)[O-]
inactive: [1] -3.65% | [2] -13.3% | [3] -6.7% | [4] -20.8% | [5] -7.35% | [6] 6.25%

Cn1cnc([N+](=O)[O-])c1C(=O)NCc1ccccc1
inactive: [1] -2.5% | [2] 9.1% | [3] 5.15% | [4] -20.8% | [5] -7.35% | [6] -9.05%

CC(O)C(O)C(=O)NN (configuration not stated)
inactive: [1] -1% | [2] 0.3% | [3] 11.4% | [4] 4% | [5] -2.9% | [6] -6.95%

O=Cc1ccccc1[N+](=O)[O-]
inactive: [1] 18.9% | [2] -8.35% | [3] 15% | [4] 14.2% | [5] 6.75% | [6] 17.9%

CN1C(=O)CC2C(=O)N(Cc3ccccc3)C(=O)C2C1=O (configuration not stated)
inactive: [1] 14% | [2] -4% | [3] -0.8% | [4] 11.6% | [5] 1.3% | [6] -2.85%

COc1ccc(/C(Nc2ccccc2)=C(\CCl)c2ccccc2)cc1OC
inactive: [1] 6.5% | [2] 7.75% | [3] 34.5% | [4] 5.1% | [5] 44.4% | [6] 9.25%
